PubChem BioAssay (Tox21)
Where “and” joins values, the source holds several entries; their conditions need not be identical. Equal values may be shown once. Records with an inconclusive call do not appear. The source holds several records for some structures; these can differ, active in one and inactive in another. Calls of active or inactive are those of the source. Unless noted, the call rests on the fitted dose curve.

Key:
[1] = qHTS assay to identify small molecule antagonists of the sonic hedgehog signaling (Shh) pathway (AID 1259369); further: nearly all actives have a fitted effect of over 45% in size; further: potency means the concentration at half of the fitted maximal effect
Method in brief: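 Luminescence readout: firefly Luc under Gli1 response element in 3T3Gli1-Luc cells (NIH/3T3 clone). Antagonist mode, stimulation by conditioned medium; compound exposure 24hr at 37 C, 5% CO2.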

[2] = qHTS assay to identify small molecule agonists of the androgen receptor (AR) signaling pathway in the presence of an antagonist - cell viability counter screen (AID 1259379; active means well fitted curve in the direction sought with a large enough effect in the repeat runs; an effect the other way counts as inactive or inconclusive; further: nearly all actives have a fitted effect of over 25% in size; further: potency means the concentration at half of the fitted maximal effect;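 on activity change, negative = cytotoxicity: MDA-kb2 human breast cancer cells carrying an MMTV luciferase reporter; series mostly up to about 92 µM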)
Method in brief: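 Viability counter screen: CellTiter-Fluor fluorescence, measured in the same wells as the luciferase read-out. MDA-kb2 cells, 3,000/well, with nilutamide at 3.0uM final and compounds at 15 concentrations, 16 hr at 37C, 0% CO2.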

[3] = qHTS assay to identify small molecule agonists of the estrogen receptor beta (ER-beta) signaling pathway - cell viability counter screen (AID 1259380; active means well fitted curve in the direction sought with a large enough effect in the repeat runs; an effect the other way counts as inactive or inconclusive; further: nearly all actives have a fitted effect of over 30% in size; further: potency means the concentration at half of the fitted maximal effect)
Method in brief: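 Luminescence read-out (CellTiter-Glo, 30 min, room temp) taken in the same wells as the beta-lactamase reporter assay; ER-beta-UAS-bla HEK293T cells exposed to DMSO-dissolved compounds for 16 hr at 37C in 2% charcoal-stripped FBS medium.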

[4] = qHTS assay to identify small molecule antagonists of the estrogen receptor beta (ER-beta) signaling pathway - cell viability counter screen (AID 1259382; active means well fitted curve in the direction sought with a large enough effect in the repeat runs; an effect the other way counts as inactive or inconclusive; further: nearly all actives have a fitted effect of over 55% in size; further: potency means the concentration at half of the fitted maximal effect;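 on activity change, negative = cytotoxicity: HEK293T cells carrying ER-beta-UAS-bla reporter stimulated with estradiol; series mostly up to about 92 µM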)
Method in brief: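 Luminescent ATP read-out (CellTiter-Glo, 30 min, RT) taken in the same wells as the bla reporter assay. HEK293T ER-beta-UAS-bla cells in 2% charcoal-stripped FBS were exposed to compounds with 1nM E2 for 16 hr at 37C.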

[5] = molecular target: Estrogen receptor (Homo sapiens) (UniProt P03372); test: qHTS assay to identify small molecule agonists of the estrogen receptor alpha (ER-alpha) signaling pathway in the presence of an antagonist (AID 1259383); further: top concentration of the series differs between compounds; nearly all actives have a fitted effect of over 15% in size
Chain of Estrogen receptor (Homo sapiens) (P03372 whole entry, looked up): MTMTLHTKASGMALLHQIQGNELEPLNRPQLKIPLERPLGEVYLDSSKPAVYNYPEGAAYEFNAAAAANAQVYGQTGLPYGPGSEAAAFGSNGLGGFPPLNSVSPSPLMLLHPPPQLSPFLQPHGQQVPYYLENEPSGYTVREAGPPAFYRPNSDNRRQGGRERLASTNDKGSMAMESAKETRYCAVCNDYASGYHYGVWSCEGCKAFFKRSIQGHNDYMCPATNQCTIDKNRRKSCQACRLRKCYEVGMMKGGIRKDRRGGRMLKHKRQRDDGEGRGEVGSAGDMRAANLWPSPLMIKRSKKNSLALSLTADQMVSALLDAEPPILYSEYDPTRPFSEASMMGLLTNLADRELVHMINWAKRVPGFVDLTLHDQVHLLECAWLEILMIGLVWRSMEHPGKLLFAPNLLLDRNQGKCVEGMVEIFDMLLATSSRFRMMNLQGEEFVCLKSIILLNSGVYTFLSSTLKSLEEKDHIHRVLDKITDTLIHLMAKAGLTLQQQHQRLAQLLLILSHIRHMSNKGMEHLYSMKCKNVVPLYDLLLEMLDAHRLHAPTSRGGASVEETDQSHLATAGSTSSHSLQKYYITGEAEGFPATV
Method in brief: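 Luciferase luminescence (ONE-Glo, 30min at room temperature) measured in VM7Luc4E2 cells after 22hr compound exposure at 15 concentrations, with 10.0nM ICI-182,780 final present; cells express endogenous ER-alpha and carry four EREs upstream of luciferase.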

[6] = qHTS assay to identify small molecule agonists or antagonists of the thyroid stimulating hormone receptor (TSHR) signaling pathway - wild type cell line counter screen (AID 1259384)
Method in brief: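 Counter screen in untransfected Hek293: compounds (15-point titration, triplicate) plus phosphodiesterase inhibitor Ro20-1724 added after 18 h plating; 30 min RT. Intracellular cAMP via competitive d2/cryptate immunoassay, 1 h incubation.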

[7] = molecular target: Thyrotropin receptor (Homo sapiens) (UniProt P16473); test: qHTS assay to identify small molecule antagonists of the thyroid stimulating hormone receptor (TSHR) signaling pathway (AID 1259385); further: nearly all actives have a fitted effect of over 20% in size
Chain of Thyrotropin receptor (Homo sapiens) (P16473 whole entry, looked up): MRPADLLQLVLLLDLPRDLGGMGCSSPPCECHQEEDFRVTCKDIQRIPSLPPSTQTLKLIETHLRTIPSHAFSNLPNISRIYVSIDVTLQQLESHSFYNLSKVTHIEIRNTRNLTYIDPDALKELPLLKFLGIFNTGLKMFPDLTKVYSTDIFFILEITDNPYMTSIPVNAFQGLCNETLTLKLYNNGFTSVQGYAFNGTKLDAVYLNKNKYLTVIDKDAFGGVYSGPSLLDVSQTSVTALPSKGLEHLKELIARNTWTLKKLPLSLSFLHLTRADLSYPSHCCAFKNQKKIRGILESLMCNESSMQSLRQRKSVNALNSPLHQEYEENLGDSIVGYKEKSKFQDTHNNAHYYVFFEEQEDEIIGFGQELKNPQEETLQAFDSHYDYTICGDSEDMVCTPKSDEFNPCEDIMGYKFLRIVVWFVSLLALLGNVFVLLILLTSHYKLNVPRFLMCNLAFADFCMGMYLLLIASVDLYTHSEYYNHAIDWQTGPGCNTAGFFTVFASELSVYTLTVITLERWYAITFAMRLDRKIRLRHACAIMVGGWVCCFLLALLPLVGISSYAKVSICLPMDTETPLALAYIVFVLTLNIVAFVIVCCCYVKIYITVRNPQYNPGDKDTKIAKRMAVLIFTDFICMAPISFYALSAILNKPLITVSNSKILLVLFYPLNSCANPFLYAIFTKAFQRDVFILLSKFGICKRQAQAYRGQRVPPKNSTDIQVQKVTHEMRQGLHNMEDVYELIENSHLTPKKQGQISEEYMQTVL
Method in brief: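 Antagonist mode: compound-treated TSHR-expressing HEK293 cells were stimulated with 1.5 ng/mL TSH (final) in presence of Ro20-1724 for 30 min at RT. HTRF cAMP detection after 1 h; each compound tested at 15 concentrations, triplicate.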

[8] = molecular target: Androgen receptor (Homo sapiens) (UniProt P10275); test: qHTS assay to identify small molecule agonists of the androgen receptor (AR) signaling pathway in the presence of an antagonist (AID 1259381); further: nearly all actives have a fitted effect of over 15% in size
Chain of Androgen receptor (Homo sapiens) (P10275 whole entry, looked up): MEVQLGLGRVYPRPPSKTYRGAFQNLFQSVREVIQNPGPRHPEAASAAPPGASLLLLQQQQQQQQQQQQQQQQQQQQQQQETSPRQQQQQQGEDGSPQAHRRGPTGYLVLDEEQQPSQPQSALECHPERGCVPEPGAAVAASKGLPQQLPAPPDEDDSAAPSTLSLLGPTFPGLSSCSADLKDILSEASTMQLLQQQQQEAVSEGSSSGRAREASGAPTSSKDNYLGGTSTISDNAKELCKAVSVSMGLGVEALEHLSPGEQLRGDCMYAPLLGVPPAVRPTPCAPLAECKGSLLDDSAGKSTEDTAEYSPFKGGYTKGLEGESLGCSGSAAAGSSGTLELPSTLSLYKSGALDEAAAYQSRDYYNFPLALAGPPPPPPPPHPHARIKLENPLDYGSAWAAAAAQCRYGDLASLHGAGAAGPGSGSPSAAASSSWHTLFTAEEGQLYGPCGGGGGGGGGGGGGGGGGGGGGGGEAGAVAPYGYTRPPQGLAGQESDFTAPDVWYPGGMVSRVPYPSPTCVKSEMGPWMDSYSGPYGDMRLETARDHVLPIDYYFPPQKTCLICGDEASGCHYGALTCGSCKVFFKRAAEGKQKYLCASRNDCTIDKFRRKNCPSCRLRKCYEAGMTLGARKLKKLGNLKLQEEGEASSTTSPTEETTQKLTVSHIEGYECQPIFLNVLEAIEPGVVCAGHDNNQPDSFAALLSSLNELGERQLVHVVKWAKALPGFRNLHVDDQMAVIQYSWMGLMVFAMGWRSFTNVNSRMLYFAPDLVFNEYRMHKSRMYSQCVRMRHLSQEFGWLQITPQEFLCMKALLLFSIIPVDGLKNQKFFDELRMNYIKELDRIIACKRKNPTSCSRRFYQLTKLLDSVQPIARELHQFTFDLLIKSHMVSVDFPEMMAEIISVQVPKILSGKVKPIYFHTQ
Method in brief: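 Luciferase read-out (ONE-Glo, 30min room temperature) in MDA-kb2 MMTV-reporter cells; agonist mode run in presence of AR antagonist nilutamide, 3.0uM final. Compounds tested as 15-point series, 16hr exposure at 37C, 0% CO2.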
On the % scale 0 is the no-effect control and ±100 the full control effect.

CCCCC(CC)COC(=O)CCCCC(=O)OCc1ccccc1 (stereo not given)
inactive: Potency [1] | Potency [2] | Potency [3] | Potency [4] | Potency [5] | outcome [6]

CC(C)CCCCCOC(=O)CCS
inactive: Potency [1] | Potency [2] | Potency [3] | Potency [4] | Potency [5] | outcome [6] | Potency [7]

Nc1nc(-c2ccccc2)cs1
inactive: Potency [1] | Potency [2] | Potency [3] | Potency [4] | outcome [6] | Potency [7]

Cl[Si](Cl)(c1ccccc1)c1ccccc1
inactive: Potency [1] | Potency [2] | Potency [3] | Potency [4] | Potency [5] | outcome [6] | Potency [7]

CC(=O)[C@H]1CC[C@H]2[C@@H]3CCC4=CC(=O)CC[C@]4(C)[C@H]3CC[C@]12C
active: Potency [1] 9.63 µM and 6.11 µM | Potency [2] 60.8 µM | Potency [3] 54.2 µM and 61.1 µM
inactive: Potency [5] | outcome [6]

CCCCNS(=O)(=O)c1ccc(C)cc1
inactive: Potency [1] | Potency [2] | Potency [3] | Potency [4] | Potency [5]

CCC(=O)C(=O)CC
inactive: Potency [1] | Potency [2] | Potency [3] | Potency [4] | outcome [6] | Potency [7]

NC[C@H]1O[C@H](O[C@H]2[C@H](O[C@@H]3O[C@H](CO)[C@@H](O)[C@H]3O)C(O)[C@H](N)C[C@@H]2N)[C@H](N)[C@@H](O)[C@@H]1O (stereo not given in full)
inactive: activity change, negative = inhibition [1] -6.57% [at 8.39 µM] | activity change, negative = cytotoxicity [2] 2.75% [at 8.39 µM] | activity change, negative = cytotoxicity [3] 1.6% [at 8.39 µM] | activity change, negative = cytotoxicity [4] 0.11% [at 8.39 µM] | cAMP activity change [6] -9.73% [at 8.39 µM] | activity change, negative = inhibition [7] -4.82% [at 8.39 µM]

CCOC(=O)Cn1cccc1-c1nc(-c2ccc(OC)cc2)c(-c2ccc(OC)cc2)s1
inactive: Potency [1] | Potency [2] | outcome [8] | Potency [4] | Potency [5]

OC1CCCc2ccccc21 (stereo not given)
inactive: Potency [1] | Potency [2] | Potency [3] | Potency [4] | Potency [5] | outcome [6] | Potency [7]

COc1cc(S(=O)(=O)O)c(C)cc1N=Nc1c(O)ccc2cc(S(=O)(=O)O)ccc12
inactive: Potency [1] | Potency [3] | Potency [5]
active: Potency [2] 27.3 µM

C=CC(C)(CCC=C(C)C)OC=O (stereo not given)
inactive: Potency [1] | Potency [2] | Potency [3] | Potency [4] | Potency [5] | outcome [6] | Potency [7]

CCCCCCCCCCCCCCCC[N+](C)(C)CC
active: Potency [1] 6.88 µM and 15 nM | Potency [2] 48.7 µM and 18.8 µM | Potency [3] 54.6 µM and 11.9 µM | Potency [4] 34.5 µM and 23.7 µM
inactive: outcome [6]

CC(C)CCOC(=O)/C=C/c1ccccc1
inactive: Potency [1] | Potency [2] | Potency [3] | Potency [5] | outcome [6]

Cc1cc(C(C)(C)C)cc(C)c1CC1=NCCN1
inactive: Potency [1] | Potency [2] | Potency [3] | Potency [4] | outcome [6] | Potency [7]

CN(C)C(=O)COC(=O)Cc1ccc(OC(=O)c2ccc(N=C(N)N)cc2)cc1
inactive: Potency [1] | Potency [2] | Potency [3] | Potency [4] | outcome [6] | Potency [7]

CC(N=C(NC#N)Nc1ccncc1)C(C)(C)C (stereo not given)
inactive: Potency [1] | Potency [2] | Potency [3] | Potency [4] | outcome [6] | Potency [7]

c1cnccn1
inactive: Potency [1] | Potency [2] | Potency [3] | Potency [4] | Potency [5] | outcome [6] | Potency [7]

CC(C)(c1cc(Br)c(OCC(Br)CBr)c(Br)c1)c1cc(Br)c(OCC(Br)CBr)c(Br)c1 (stereo not given)
inactive: Potency [1] | Potency [2] | Potency [3] | Potency [4] | outcome [6] | Potency [7]

Cc1ccc(C(=O)O)cc1
inactive: Potency [1] | Potency [2] | Potency [3] | Potency [4] | outcome [6] | Potency [7]

C=C(CC)C(=O)c1ccc(OCC(=O)O)c(Cl)c1Cl
inactive: Potency [5] | outcome [6]
active: Potency [1] 6.68 µM | Potency [2] 60.7 µM | Potency [3] 48.2 µM | Potency [4] 60.7 µM

CCC(C)[O-].CCC(C)[O-].CCOC(=O)/C=C(/C)[O-].[Al+3]
inactive: Potency [1] | Potency [2] | Potency [3] | Potency [4] | outcome [6]

C#CC1(O)CC[C@H]2[C@@H]3CCC4=CCCC[C@@H]4[C@H]3CC[C@@]21C (stereo not given in full)
inactive: Potency [2] | outcome [6] | Potency [7]
48.6 µM (active) and inactive: Potency [1]
active: Potency [3] 61.1 µM and 29.8 µM | Potency [4] 61.1 µM and 26.6 µM

Cc1c(F)c(N2CCNC(C)C2)cc2c1c(=O)c(C(=O)O)cn2C1CC1 (stereo not given)
inactive: Potency [1] | Potency [2] | Potency [3] | Potency [4] | outcome [6]
